Experimental data published in PubChem BioAssay (NCATS).
Records with an inconclusive call do not appear. Active and inactive are the calls of the source. Unless noted, calls follow the shape of the dose curve; as a rule, active = well fitted curve in the direction sought with a large enough effect; inconclusive = small, poorly fitted or top-dose-only effect, or another doubt; inactive = no such curve, though single readings can be large; an effect the other way counts as inactive or inconclusive.

Tests used:
[1] = AP1 Signaling Pathway (AID 357; active = well fitted curve in either direction with a large enough effect, not every such curve was filed as active; also: % is scaled to controls: 0 for no effect and ±100 for the full control effect); conditions: ME-180 AP-1-bla reporter, EGF-induced, beta-lactamase ratio, 5 h
In short: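 AP-1-bla ME-180 cells with beta-lactamase reporter under AP-1 response element, stimulated with EC50 EGF; compounds titrated, 5 hours at 37 degrees Celsius. CCF4 read at 460/530 nm ratio; positive and negative modulators judged by AC50.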

[2] = molecular target: Cytochrome P450 1A2 (Homo sapiens) (UniProt P05177); assay: p450-cyp1a2 (AID 410; calls by dose curve;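 also: -100% = full effect of reference inhibitor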); conditions: recombinant CYP1A2, luciferin-ME demethylation, luminescence; series mostly up to 11.4 µM
In short: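 20nM CYP1A2, 100uM Luciferin-ME (=Km), 100mM KPO4; cpd 10 min RT; +NADPH regen, 60 min RT; stop/detect 20 min; luminescence. Normalized to furafylline 57 uM = full inhibition.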

[3] = NFAT Signaling Pathway (AID 444; active = well fitted curve in either direction with a large enough effect, not every such curve was filed as active;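 also: carbachol stimulus at about its EC50 of 1 µM final; % is scaled to controls: 0 for no effect and ±100 for the full control effect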); conditions: Jurkat NFAT-bla M1, carbachol, beta-lactamase ratio, 5 h
In short: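 Jurkat cells with NFAT-driven β-lactamase reporter and co-expressed M1 receptor, stimulated with carbachol (final 1 uM, ~EC50), compound titration, 5 h at 37 °C. CCF4 loaded 1 h at RT; 460/530 nm ratio gave %activity and AC50.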

[4] = Stat Signaling Pathway (AID 446; active = well fitted curve in either direction with a large enough effect, not every such curve was filed as active;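 also: ME-180 cervical cancer cells given 40 pM IL-6 alongside compound; SIE-controlled beta-lactamase reporter measured as 460/530 nm FRET emission ratio; % is scaled to controls: 0 for no effect and ±100 for the full control effect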); conditions: ME-180 SIE beta-lactamase reporter, IL-6 stimulated, 5 h
In short: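 FRET read-out (405 nm excitation, 460/530 nm emission) of a beta-lactamase reporter under a STAT-inducible element in ME-180 cervical carcinoma cells. Cells with compound receive 40 pM IL-6 for 5 h. Values are normalised to AC90 stimulation and AC90 JAK-inhibitor controls.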

[5] = molecular target: Mitogen-activated protein kinase 10 (Mus musculus) (UniProt Q61831); assay: JNK3 AlphaScreen Assay (AID 530; active = well fitted curve in either direction with a large enough effect, not every such curve was filed as active;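 also: kinase came from lysate of stimulated human HepG2 cells; signal reports phosphorylation of biotinylated GST-cJun 1-79 at Ser73 with 10 µM ATP; % is scaled to controls: 0 for no effect and ±100 for the full control effect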); conditions: JNK3 lysate, c-Jun phosphorylation; series mostly up to 11.4 µM
In short: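 HepG2 lysate (IL-1b/TNFa pre-activated) + biotin-GST-cJun 1-79 + anti-pSer73 cJun; cpd titration, 15 min RT; ATP 10 uM start; Tris pH 7.6, MgCl2, DTT, vanadate; beads in EDTA buffer; AlphaScreen.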

[6] = molecular target: 3',5'-cyclic-AMP phosphodiesterase 4B (Homo sapiens) (UniProt Q07343); assay: qHTS Assay for Inhibitors of PDE-IV (AID 607; active = well fitted activation curve with a large enough effect in the main read-out, with a control signal flat, not every such curve was filed as active; also: % of control where 0% means no effect); conditions: HEK293 ACTOne CNG channel cells, membrane potential fluorescence; series mostly up to 22.9 µM
In short: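 Cell-based read-out of cAMP via a modified cyclic nucleotide-gated channel and membrane potential dye (535/590 nm) in HEK293 cells expressing PDE4 endogenously. Compounds tested up to 22.9 uM final; 100 uM RO 20-1724 reference.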

[7] = molecular target: Guanine nucleotide-binding protein G(i) subunit alpha-1 (Homo sapiens) (UniProt P63096); assay: qHTS Assay for Inhibitors of RGS12 GoLoco Motif Activity (Green Fluorophore) (AID 879); conditions: Galphai1/FITC-RGS12 GoLoco peptide, fluorescence polarization; series mostly up to 57.1 µM;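 also: 0% = labeled peptide with Gαi1 and full inhibition = labeled peptide alone without protein; negative values mean loss of peptide binding seen as reduced polarization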
In short: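 A drop in FITC polarization marked displacement of the FITC-tagged RGS12 GoLoco peptide (10 nM) from Gαi1 (50 nM). Compounds were incubated 10 min at room temperature in Tris pH 7.5 buffer containing 150 mM NaCl, 0.1 mM GDP and 0.05% NP40; unlabeled peptide titration served as control.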

[8] = molecular target: Cytochrome P450 3A4 (Homo sapiens) (UniProt P08684); assay: qHTS Assay for Activators of Cytochrome P450 3A4 (AID 885); conditions: recombinant CYP3A4, Luciferin-PPXE luminescence, 60 min; series mostly up to 11.4 µM; also: nearly all actives have a fitted effect of over 65% in size
In short: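 Luminescent readout of luciferin formed from 25 uM Luciferin-PPXE (KM level) by 20 nM CYP3A4 in 200 mM KPO4, with 60 min NADPH-driven reaction at room temperature after 10 min compound exposure. Ketoconazole (57 uM) defined 100% inhibition.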

[9] = qHTS Assay for Identification of Small Molecule Agonists for Thrombopoietin (TPO) Signaling Pathway (AID 917); conditions: TPO signaling pathway reporter cells, agonist qHTS, stimulated with TPO at its EC50; series mostly up to 38.5 µM; also: % is scaled to controls: 0 for no effect and ±100 for the full control effect
In short: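 Human TPO receptor–transfected Ba/F3 cells (murine, IL-3-dependent) in IL-3-deficient medium; compounds plus TPO at EC50, 26 pM final; 24 hrs, 37 C; GpIIb-luciferase luminescence after 10 min RT detection.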

[10] = molecular target: Muscarinic acetylcholine receptor M1 (Rattus norvegicus) (UniProt P08482); assay: qHTS Assay for Antagonists of Acetylcholine Muscarinic M1 Receptor: Measurement of IP-One Response (AID 944); conditions: CHO-M1 cells, IP-One HTRF, antagonist mode; series mostly up to 46.1 µM; also: nearly all actives have a fitted effect of over 75% in size
In short: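 Read-out: HTRF competition between d2-IP1 and Eu-cryptate anti-IP1 antibody, emission 620 and 665 nm. Stimulus was carbachol, EC80 (200 nM), for 30 min in M1-CHO cells (rat receptor), after 10 min compound pre-treatment.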

[11] = molecular target: Pyruvate kinase PKM (Homo sapiens) (UniProt P14618); assay: qHTS Assay for Activators of Human Muscle Pyruvate Kinase (AID 954; active = well fitted curve in the direction sought with a large enough effect, not every such curve was filed as active;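 also: 0% = uninhibited enzyme and -100% = no enzyme or full thiadiazolimine inhibition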); conditions: purified human muscle pyruvate kinase, luciferase-coupled luminescence, 1 h; series mostly up to 57.5 µM
In short: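 ATP production by PKM2 detected via luciferase luminescence after 1 h room-temperature reaction (0.1 nM enzyme, PEP at Km 0.5 mM, ADP 0.1 mM, pH 7.2 imidazole buffer). Inhibition scaled to no-enzyme control; activation referenced to 0.3 nM enzyme wells.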

[12] = molecular target: Alpha-galactosidase A (Homo sapiens) (UniProt P06280); assay: Counterscreen for Glucocerebrosidase Inhibitors: qHTS Assay for Human alpha-Galactosidase at pH 4.5 (AID 992); conditions: purified enzyme, fluorogenic substrate; series mostly up to 76.9 µM; also: 0% is about no effect
In short: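 Fluorogenic 1536-well qHTS at pH 4.5 (citrate, Tween-20): 2 nM enzyme, 80 uM 4-MU-alpha-galactoside, 20 min room temperature, NaOH/glycine stop. Titration 0.7 nM to 77 uM, data normalized to no-enzyme and full-activity controls, Hill-fitted AC50.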

[13] = molecular target: alpha-glucosidase (Oryza sativa, rice) (UniProt Q653V4); assay: Counterscreen for Glucocerebrosidase Inhibitors: qHTS Assay for Rice alpha-Glucosidase at pH 5.0 (AID 997); conditions: rice alpha-glucosidase enzyme activity; series mostly up to 76.9 µM;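 also: 0% = full activity with enzyme and -100% = basal without enzyme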
In short: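 Endpoint fluorogenic assay at pH 5.0: compounds (0.7 nM to 77 uM) titrated against 4 nM rice enzyme and 400 uM 4-MU-alpha-glucoside for 20 min at room temperature; NaOH/glycine stop, read ex 365/em 440 nm, Hill-fitted AC50.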

[14] = molecular target: Glucocorticoid receptor (Homo sapiens) (UniProt P04150); assay: GR-GFP Redistribution (AID 450;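 active = compounds whose dose series gives a full or clear partial fitted curve of increased nuclear translocation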; also: potency is read from the fitted curve at half-maximal effect); conditions: U2OS GR-GFP nuclear translocation, laser cytometry, 2 h
[15] = molecular target: Glucocorticoid receptor (Homo sapiens) (UniProt P04150); assay: GR-EFC Redistribution (AID 451; calls by dose curve; also: potency is read from the fitted curve at half-maximal effect); conditions: CHO-K1 GR-EFC translocation, beta-gal luminescence, 2 h
In short: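 CHO-K1 cells expressing nuclear EA and GR-ED fragments of b-gal; compounds titrated up to 46 uM final, 2 h at 37 C. GR nuclear translocation read as complemented b-gal luminescence after 1 h RT detection.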

[16] = molecular target: Cytochrome P450 2C9 (Homo sapiens) (UniProt P11712); assay: qHTS Assay for Inhibitors and Substrates of Cytochrome P450 2C9 (AID 883); conditions: recombinant CYP2C9, luciferin-H luminescence, 60 min; series mostly up to 11.4 µM; also: % is scaled to controls: 0 for no effect and ±100 for the full control effect; nearly all actives have a fitted effect of over 60% in size
In short: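 Signal: luciferase luminescence reporting luciferin produced by CYP2C9. Conditions: 10nM enzyme, Luciferin-H 100uM at KM, 25mM KPO4, 37C, 60 min NADPH-driven reaction. Reference: 57uM sulphaphenazole as 100% inhibition.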

[17] = molecular target: Pyruvate kinase (Leishmania mexicana) (UniProt Q27686); assay: qHTS Validation Assay for Inhibitors of Leishmania Mexicana Pyruvate Kinase (AID 945);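 also: 0% = DMSO only neutral control wells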; conditions: purified L. mexicana pyruvate kinase, enzyme activity, E451W mutant enzyme; series mostly up to 57.5 µM
In short: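 The enzyme is a highly purified E451W mutant of LmPYK used at 0.2 nM. It converts 0.5 mM PEP and 0.1 mM ADP over 1 h at room temperature; product ATP is quantified by luciferase luminescence relative to DMSO controls.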

[18] = qHTS Assay for Identification of Small Molecule Agonists for Hypoxia Response Element Signaling Pathway (AID 914; active = well fitted activation curve with a large enough effect in the signal ratio, with a control signal flat, not every such curve was filed as active; the % refers to the signal ratio; also: % of control where 0% means no effect); conditions: ME-180 (cervical carcinoma) HRE-bla reporter, beta-lactamase ratio, CoCl2, 17 h; activation: stronger effect = higher value
In short: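 Cells were plated overnight, pin-dosed with compound in a titration series, co-stimulated with EC50 CoCl2 and incubated 17 hours at 37 degrees Celsius. CCF4 substrate was then loaded, and AC50 values came from the 460nm/530nm ratio.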

[19] = molecular target: Lysosomal acid glucosylceramidase (Homo sapiens) (UniProt P04062); assay: Glucocerebrosidase-p2 (AID 348; in the data active = potency below about 10 µM; also: potency is read from the fitted curve at half-maximal effect); conditions: purified GBA, blue fluorogenic substrate, 40 min
In short: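 Normal human glucocerebrosidase (0.2 nM) with blue fluorogenic substrate (80 uM final) in citrate/phosphate pH 5.9 with 10mM sodium taurocholate, 0.01% tween-20; 40 min RT, NaOH/glycine stop; fluorescence Ex 365/Em 440; AC50 from a titration from 0.6 nM upwards.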

[20] = at 7.69 µM (top of the series) unless noted

Sequence of Cytochrome P450 1A2 (Homo sapiens) (P05177 whole entry, looked up): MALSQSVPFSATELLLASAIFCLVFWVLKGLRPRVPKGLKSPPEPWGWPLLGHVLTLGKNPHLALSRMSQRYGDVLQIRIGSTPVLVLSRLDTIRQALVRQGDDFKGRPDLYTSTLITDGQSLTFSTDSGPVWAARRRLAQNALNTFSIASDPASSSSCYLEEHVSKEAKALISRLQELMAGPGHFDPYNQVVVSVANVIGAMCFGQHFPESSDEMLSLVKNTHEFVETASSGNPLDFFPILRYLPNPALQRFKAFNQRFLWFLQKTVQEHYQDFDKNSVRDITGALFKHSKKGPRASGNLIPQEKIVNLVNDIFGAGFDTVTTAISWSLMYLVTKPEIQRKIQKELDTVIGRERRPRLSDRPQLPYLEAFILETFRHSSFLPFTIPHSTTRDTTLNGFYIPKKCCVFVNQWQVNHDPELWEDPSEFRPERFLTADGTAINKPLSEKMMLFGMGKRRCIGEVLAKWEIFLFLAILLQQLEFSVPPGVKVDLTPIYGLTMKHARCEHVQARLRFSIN
Sequence of Pyruvate kinase PKM (Homo sapiens) (P14618 whole entry, looked up): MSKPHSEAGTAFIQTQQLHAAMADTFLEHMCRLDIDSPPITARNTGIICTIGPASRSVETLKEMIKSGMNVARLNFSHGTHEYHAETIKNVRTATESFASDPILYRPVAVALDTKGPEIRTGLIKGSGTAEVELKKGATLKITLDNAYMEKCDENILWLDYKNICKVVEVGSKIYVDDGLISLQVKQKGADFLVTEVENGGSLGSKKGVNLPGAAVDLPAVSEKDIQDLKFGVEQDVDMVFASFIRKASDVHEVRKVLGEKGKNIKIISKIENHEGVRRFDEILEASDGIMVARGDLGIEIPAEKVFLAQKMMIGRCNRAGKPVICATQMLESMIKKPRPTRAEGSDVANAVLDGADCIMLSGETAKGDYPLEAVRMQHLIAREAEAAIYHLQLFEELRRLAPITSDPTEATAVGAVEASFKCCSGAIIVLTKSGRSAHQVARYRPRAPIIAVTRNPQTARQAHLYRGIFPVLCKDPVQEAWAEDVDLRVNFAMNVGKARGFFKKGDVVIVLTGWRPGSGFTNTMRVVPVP
Sequence of 3',5'-cyclic-AMP phosphodiesterase 4B (Homo sapiens) (Q07343 whole entry, looked up): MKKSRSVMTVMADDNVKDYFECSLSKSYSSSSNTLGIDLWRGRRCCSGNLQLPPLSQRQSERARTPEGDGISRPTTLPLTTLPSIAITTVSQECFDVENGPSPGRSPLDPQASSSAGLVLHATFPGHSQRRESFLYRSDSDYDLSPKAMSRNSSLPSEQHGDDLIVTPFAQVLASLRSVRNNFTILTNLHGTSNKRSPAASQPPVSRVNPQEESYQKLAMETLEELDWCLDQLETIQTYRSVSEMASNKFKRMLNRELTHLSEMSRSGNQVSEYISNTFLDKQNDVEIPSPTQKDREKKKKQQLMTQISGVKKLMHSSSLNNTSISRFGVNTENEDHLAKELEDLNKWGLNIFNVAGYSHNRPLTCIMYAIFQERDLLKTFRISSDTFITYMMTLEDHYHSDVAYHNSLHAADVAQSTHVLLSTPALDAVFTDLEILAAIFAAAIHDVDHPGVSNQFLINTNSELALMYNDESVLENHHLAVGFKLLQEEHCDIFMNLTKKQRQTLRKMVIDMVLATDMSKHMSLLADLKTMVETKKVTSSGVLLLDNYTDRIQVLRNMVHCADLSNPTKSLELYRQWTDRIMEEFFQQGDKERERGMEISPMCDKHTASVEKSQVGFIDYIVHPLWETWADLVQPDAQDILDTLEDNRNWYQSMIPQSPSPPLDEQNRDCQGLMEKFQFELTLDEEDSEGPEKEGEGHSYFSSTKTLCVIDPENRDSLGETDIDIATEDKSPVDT
Sequence of Guanine nucleotide-binding protein G(i) subunit alpha-1 (Homo sapiens) (P63096 whole entry, looked up): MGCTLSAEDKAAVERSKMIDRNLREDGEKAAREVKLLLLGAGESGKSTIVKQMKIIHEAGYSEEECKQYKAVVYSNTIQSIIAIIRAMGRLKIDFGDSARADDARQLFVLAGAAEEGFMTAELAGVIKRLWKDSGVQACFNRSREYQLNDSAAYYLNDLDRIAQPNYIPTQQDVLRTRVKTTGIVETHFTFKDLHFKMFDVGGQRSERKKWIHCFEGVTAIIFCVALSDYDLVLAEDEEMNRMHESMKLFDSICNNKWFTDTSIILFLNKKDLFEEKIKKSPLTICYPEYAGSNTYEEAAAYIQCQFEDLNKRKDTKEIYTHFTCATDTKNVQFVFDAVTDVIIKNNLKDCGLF
Sequence of Pyruvate kinase (Leishmania mexicana) (Q27686 2-499 E452W): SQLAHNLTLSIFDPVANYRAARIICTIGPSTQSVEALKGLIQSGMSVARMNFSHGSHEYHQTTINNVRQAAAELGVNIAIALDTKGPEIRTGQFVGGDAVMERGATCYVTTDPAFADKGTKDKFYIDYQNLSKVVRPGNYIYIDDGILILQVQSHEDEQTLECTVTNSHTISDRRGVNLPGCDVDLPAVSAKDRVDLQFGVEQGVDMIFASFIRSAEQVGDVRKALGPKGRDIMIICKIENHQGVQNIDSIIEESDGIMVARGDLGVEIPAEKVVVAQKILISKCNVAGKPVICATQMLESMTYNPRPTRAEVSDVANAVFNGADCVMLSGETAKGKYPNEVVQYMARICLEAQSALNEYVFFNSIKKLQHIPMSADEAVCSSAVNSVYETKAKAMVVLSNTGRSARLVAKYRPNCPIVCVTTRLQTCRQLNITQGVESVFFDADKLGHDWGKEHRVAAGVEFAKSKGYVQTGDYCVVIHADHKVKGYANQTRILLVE
Sequence of Alpha-galactosidase A (Homo sapiens) (P06280 whole entry, looked up): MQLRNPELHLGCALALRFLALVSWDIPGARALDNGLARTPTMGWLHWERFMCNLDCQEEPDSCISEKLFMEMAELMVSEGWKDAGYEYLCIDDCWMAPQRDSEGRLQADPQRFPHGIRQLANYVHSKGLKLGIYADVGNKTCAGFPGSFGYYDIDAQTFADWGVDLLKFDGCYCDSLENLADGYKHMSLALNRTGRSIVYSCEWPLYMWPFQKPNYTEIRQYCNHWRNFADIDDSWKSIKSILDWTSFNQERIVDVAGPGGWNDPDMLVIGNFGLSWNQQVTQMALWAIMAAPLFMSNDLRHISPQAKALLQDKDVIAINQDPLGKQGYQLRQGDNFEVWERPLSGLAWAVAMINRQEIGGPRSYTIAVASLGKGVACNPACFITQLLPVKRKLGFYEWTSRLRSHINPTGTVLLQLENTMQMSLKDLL
Sequence of Muscarinic acetylcholine receptor M1 (Rattus norvegicus) (P08482 whole entry, looked up): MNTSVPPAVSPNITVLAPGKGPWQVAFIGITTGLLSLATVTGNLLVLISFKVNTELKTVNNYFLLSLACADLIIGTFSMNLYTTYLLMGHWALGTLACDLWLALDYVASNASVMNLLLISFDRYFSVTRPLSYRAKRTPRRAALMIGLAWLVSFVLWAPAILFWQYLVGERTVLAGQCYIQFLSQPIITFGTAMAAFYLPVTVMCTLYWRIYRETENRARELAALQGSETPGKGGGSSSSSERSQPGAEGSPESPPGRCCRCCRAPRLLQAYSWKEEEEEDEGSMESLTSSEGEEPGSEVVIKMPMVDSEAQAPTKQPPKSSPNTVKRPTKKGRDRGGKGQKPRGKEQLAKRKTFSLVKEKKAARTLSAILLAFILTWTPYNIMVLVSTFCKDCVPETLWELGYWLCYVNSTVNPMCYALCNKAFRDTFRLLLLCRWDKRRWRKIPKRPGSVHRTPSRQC
Sequence of Glucocorticoid receptor (Homo sapiens) (P04150 whole entry, looked up, the tested form may be a part): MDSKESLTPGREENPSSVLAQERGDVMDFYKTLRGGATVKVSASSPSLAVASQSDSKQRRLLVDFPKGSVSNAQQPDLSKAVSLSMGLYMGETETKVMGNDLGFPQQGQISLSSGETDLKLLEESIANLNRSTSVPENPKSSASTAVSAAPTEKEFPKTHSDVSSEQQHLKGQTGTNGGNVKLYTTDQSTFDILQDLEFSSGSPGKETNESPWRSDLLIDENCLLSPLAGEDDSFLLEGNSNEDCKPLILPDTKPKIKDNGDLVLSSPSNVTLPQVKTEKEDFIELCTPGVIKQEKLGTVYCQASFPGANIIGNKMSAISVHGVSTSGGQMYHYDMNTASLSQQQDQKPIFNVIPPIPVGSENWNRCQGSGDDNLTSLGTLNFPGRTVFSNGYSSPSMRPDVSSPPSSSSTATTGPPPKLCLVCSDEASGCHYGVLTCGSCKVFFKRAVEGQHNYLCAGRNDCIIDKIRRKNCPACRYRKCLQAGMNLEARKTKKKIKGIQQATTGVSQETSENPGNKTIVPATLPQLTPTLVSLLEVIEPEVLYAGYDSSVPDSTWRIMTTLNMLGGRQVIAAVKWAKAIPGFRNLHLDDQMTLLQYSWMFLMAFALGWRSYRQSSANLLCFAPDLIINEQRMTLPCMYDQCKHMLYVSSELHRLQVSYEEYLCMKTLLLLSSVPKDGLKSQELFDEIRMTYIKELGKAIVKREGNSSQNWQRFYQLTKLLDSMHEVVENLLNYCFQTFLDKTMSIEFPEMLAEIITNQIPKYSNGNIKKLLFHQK
Sequence of Cytochrome P450 2C9 (Homo sapiens) (P11712 whole entry, looked up): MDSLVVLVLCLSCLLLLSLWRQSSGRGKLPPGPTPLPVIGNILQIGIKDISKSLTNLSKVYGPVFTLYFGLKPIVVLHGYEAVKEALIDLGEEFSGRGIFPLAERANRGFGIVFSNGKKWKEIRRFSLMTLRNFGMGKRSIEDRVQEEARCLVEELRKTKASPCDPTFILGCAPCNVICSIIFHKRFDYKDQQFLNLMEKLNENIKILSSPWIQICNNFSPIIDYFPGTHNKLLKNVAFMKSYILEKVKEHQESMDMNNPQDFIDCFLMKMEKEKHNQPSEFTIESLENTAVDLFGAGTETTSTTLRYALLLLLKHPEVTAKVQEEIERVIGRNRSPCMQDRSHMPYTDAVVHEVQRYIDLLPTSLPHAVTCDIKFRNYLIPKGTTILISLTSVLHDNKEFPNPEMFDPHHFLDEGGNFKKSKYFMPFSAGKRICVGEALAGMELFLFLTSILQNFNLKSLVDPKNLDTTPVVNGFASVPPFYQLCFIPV

Cc1nnc(SCC2=C(C(=O)O)N3C(=O)[C@@H](NC(=O)Cn4cnnn4)[C@@H]3SC2)s1
inactive: activity change, negative = inhibition ([1]; at 17.2 µM (top of the series)) 3.67% | activity change, negative = inhibition ([1]; at 38 µM (top of the series)) 2.44% | Potency [2] | activity change, negative = inhibition ([3]; at 17.2 µM (top of the series)) 2.74% | activity change, negative = inhibition ([3]; at 38 µM (top of the series)) -2.96% | activity, negative = inhibition ([4]; at 17.2 µM (top of the series)) 8.89% | activity, negative = inhibition ([4]; at 38 µM (top of the series)) -5.18% | Potency [5] | Potency [6] | outcome [7] | Potency [8] | outcome [9] | Potency [10] | outcome [11] | outcome [12] | Potency [13]

O=C(O)/C(=C\c1ccccc1)c1ccccc1
inactive: activity change, negative = inhibition [1, 20] 3.72% | Potency [2] | activity change, negative = inhibition [3, 20] 1.44% | activity, negative = inhibition [4, 20] -0.514% | Potency [14] > 46 µM | Potency [15] > 9.22 µM | Potency [5] | Potency [6]

N=c1ccn2c(n1)O[C@@H]1[C@@H](O)[C@H](CO)O[C@H]12
inactive: activity change, negative = inhibition [1, 20] -4.43% [at 38 µM] | Potency [2] | activity change, negative = inhibition [3, 20] -5.26% [at 38 µM] | activity, negative = inhibition [4, 20] 0.604% [at 38 µM] | Potency [14] > 46 µM | Potency [15] > 46 µM | Potency [5] | Potency [6] | outcome [7] | Potency [16] | Potency [10] | outcome [17] | outcome [11] | outcome [12] | Potency [13]

Nc1ncnc2c1ncn2[C@@H]1CCCO1
inactive: activity change, negative = inhibition [1, 20] 2.44% [at 38 µM] | Potency [2] | activity change, negative = inhibition [3, 20] -4.45% [at 38 µM] | activity, negative = inhibition [4, 20] -7.91% [at 38 µM] | Potency [14] > 46 µM | Potency [15] > 46 µM | Potency [5] | Potency [6] | outcome [7] | Potency [16] | activation [18] -13.1% | outcome [9] | Potency [10] | outcome [17] | outcome [11] | outcome [12] | Potency [13]

COc1ncc2nc(-c3cc(F)cc(F)c3)c(=O)n(CCc3ccccc3)c2n1
inactive: Potency [19] > 11.4 µM | Potency [14] > 9.22 µM | Potency [15] > 46 µM | Potency [5]

Cc1ccccc1N1CCN(S(=O)(=O)C[C@@]23CC[C@H](C[C@H]2NC(=O)[C@@H](N)CCS(C)(=O)=O)C3(C)C)CC1
inactive: activity change, negative = inhibition [1, 20] 28.6% [at 38 µM] | Potency [2] | activity change, negative = inhibition [3, 20] 14% [at 38 µM] | activity, negative = inhibition [4, 20] -9.73% [at 38 µM] | Potency [14] > 46 µM | Potency [15] > 46 µM | Potency [5] | Potency [6] | outcome [7] | Potency [8] | outcome [9] | Potency [10] | outcome [17] | outcome [11] | outcome [12] | Potency [13]
